According to PubChem BioAssay AID1159580 (chemical genetic matrix, 2015):
“And” between values parts separate entries of the source, which are not always exact repeats. Equal values may be shown once. Screen size: about 5,500 compounds; about 2,000 (36%) were called active. Inconclusive results (about 18%) are left out. No stated cut-off is given here; in the data, active means normalized growth mostly below about 0.91 (no sharp cut-off); inconclusive means no clear call, values can overlap the other calls; inactive means mostly above about 0.92. This is one part of the list.

Assay: chemical genetic growth profiling, strain panel (AID 1159580);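 further: tested at 20 µM; growth read once vehicle control cultures reached saturation at 30 °C; 1 = growth at the plate median or of vehicle wells; lower values mean less growth of the strain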
Details: S. cerevisiae deletion strains, growth OD

Measured: normalized growth

Cn1c(=O)[nH]c(=O)c2[nH]cnc21
inactive: locus YAL013W, strain DEP1, hits give low values 0.993 | locus YAL021C, strain ccr4, hits give low values 0.997 | locus YAL026C, strain drs2, hits give low values 0.989 | locus YAL030W, strain snc1, hits give low values 0.995 | locus YBL061C, strain skt5, hits give low values 1.01 | locus YBR009C, strain hhf1, hits give low values 0.999 | locus YBR021W, strain FUR4, hits give low values 0.991 | locus YBR023C, strain chs3, hits give low values 0.985 | locus YBR171W, strain sec66, hits give low values 0.982 | locus YBR229C, strain ROT2, hits give low values 0.987 | locus YBR231C, strain swc5, hits give low values 0.993 | locus YBR279W, strain paf1, hits give low values 0.988 | locus YCL011C, strain gbp2, hits give low values 1 | locus YCL016C, strain dcc1, hits give low values 0.987 | locus YCL029C, strain bik1, hits give low values 0.971 | locus YCL061C, strain MRC1, hits give low values 0.981 | locus YCL069W, strain vba3, hits give low values 0.999 | locus YCR088W, strain abp1, hits give low values 0.988 | locus YDL005C, strain med2, hits give low values 0.966 | locus YDL035C, strain GPR1, hits give low values 1 | locus YDL040C, strain nat1, hits give low values 0.99 | locus YDL074C, strain BRE1, hits give low values 1.01 | locus YDL101C, strain DUN1, hits give low values 0.984 | locus YDL134C, strain PPH21, hits give low values 0.999 | locus YDL185W, strain tfp1, hits give low values 0.955 | locus YDL192W, strain arf1, hits give low values 0.981 | locus YDR001C, strain nth1, hits give low values 0.996 | locus YDR069C, strain doa4, hits give low values 0.971 | locus YDR101C, strain arx1, hits give low values 0.981 | locus YDR137W, strain rgp1, hits give low values 0.979 | locus YDR150W, strain NUM1, hits give low values 0.994 | locus YDR159W, strain sac3, hits give low values 0.956 | locus YDR162C, strain NBP2, hits give low values 0.988 | locus YDR195W, strain ref2 1 | locus YDR297W, strain sur2, hits give low values 1 | locus YDR318W, strain mcm21, hits give low values 0.98 | locus YDR334W, strain swr1, hits give low values 1.01 | locus YDR335W, strain msn5, hits give low values 0.997 | locus YDR388W, hits give low values 0.966 | locus YDR392W, strain spt3, hits give low values 0.941 | locus YDR502C, strain sam2, hits give low values 0.982 | locus YEL003W, strain gim4, hits give low values 1 | locus YEL037C, strain rad23, hits give low values 1 | locus YEL061C, strain CIN8 (second series), hits give low values 0.999 | locus YEL061C, strain CIN8, hits give low values 0.994 | locus YER015W, strain faa2, hits give low values 0.996 | locus YER016W, strain bim1, hits give low values 1.01 | locus YER110C, hits give low values 0.969 | locus YER111C, strain swi4, hits give low values 1 | locus YER155C, strain BEM2 (second series), hits give low values 0.981 | locus YER155C, strain BEM2, hits give low values 0.989 | locus YER167W, strain BCK2, hits give low values 0.975 | locus YFR010W, strain ubp6, hits give low values 1 | locus YGL078C, strain dbp3, hits give low values 0.969 | locus YGL086W, strain mad1, hits give low values 0.977 | locus YGL167C, strain pmr1, hits give low values 1 | locus YGL173C, strain kem1, hits give low values 0.991 | locus YGL227W, strain vid30, hits give low values 0.999 | locus YGL240W, strain doc1, hits give low values 0.969 | locus YGL248W, strain PDE1, hits give low values 0.983 | locus YGL253W, strain hxk2, hits give low values 0.975 | locus YGR078C, strain PAC10, hits give low values 0.996 | locus YGR135W, strain pre9, hits give low values 0.977 | locus YGR229C, strain SMI1, hits give low values 0.993 | locus YGR252W, strain gcn5, hits give low values 1.06 | locus YHR013C, strain ard1, hits give low values 0.975 | locus YHR027C, strain rpn1, hits give low values 0.983 | locus YHR030C, strain SLT2, hits give low values 0.981 and 0.987 | locus YHR079C, strain IRE1 (second series), hits give low values 0.97 | locus YHR079C, strain IRE1, hits give low values 0.984 | locus YHR094C, strain hxt1, hits give low values 0.977 | locus YHR129C, strain ARP1, hits give low values 0.994 | locus YHR142W, strain chs7, hits give low values 1 | locus YHR200W, strain rpn10, hits give low values 0.968 | locus YIL066C, strain RNR3, hits give low values 0.988 | locus YIL073C, strain SPO22, hits give low values 0.935 | locus YIL125W, strain kgd1, hits give low values 0.971 | locus YIR030C, strain dcg1, hits give low values 0.967 | locus YJL092W, strain hpr5, hits give low values 0.996 | locus YJL095W, strain BCK1 (second series), hits give low values 0.999 | locus YJL095W, strain BCK1, hits give low values 0.977 and 0.976 | locus YJL115W, strain asf1, hits give low values 0.973 | locus YJL129C, strain trk1, hits give low values 0.968 | locus YJL134W, strain LCB3, hits give low values 0.987 | locus YJL154C, strain vps35, hits give low values 0.998 | locus YJL164C, strain tpk1, hits give low values 1.01 | locus YJL166W, strain qcr8, hits give low values 1 | locus YJL168C, strain set2, hits give low values 0.973 | locus YJL187C, strain SWE1 (second series), hits give low values 0.987 | locus YJR043C, strain POL32, hits give low values 1 | locus YJR066W, strain TOR1, hits give low values 0.911
